HepG2 tox: qHTS for Inhibitors of TGF-b: Cytotox Counterscreen | HepG2 CAGA-GFP viability, ATP luminescence, 18 h | Potency, µM (series often up to 46.1 µM), inactives show at the top dose activity change, negative = cytotoxicity, most hits filed as cytotoxic | 410,000 tested, 0.76% active | AID 588856, 2011; note: potency is the fitted concentration of half-maximal effect
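CellTiter-Glo luminescence gave cytotoxicity after 18 hours at 37 degrees C. The cells were HepG2 CAGA-GFP in 1% FBS DMEM, stimulated with 500 pg/mL TGF-beta after compound addition. %Activity was normalised to no-cell wells (complete cell-killing) and DMSO (no toxicity), and curves were fitted and classified.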
DRD3 agonist: qHTS of D3 Dopamine Receptor Agonist: qHTS; D(3) dopamine receptor (Homo sapiens), P35462; D3R DiscoveRx beta-arrestin cells, luminescence, 90 min; max activation, %; 410,000 tested, 0.58% active; AID 652048, 2013; in the data active = max activation above about 30%; note: 0% is about no effect
Target sequence (P35462 whole entry, looked up): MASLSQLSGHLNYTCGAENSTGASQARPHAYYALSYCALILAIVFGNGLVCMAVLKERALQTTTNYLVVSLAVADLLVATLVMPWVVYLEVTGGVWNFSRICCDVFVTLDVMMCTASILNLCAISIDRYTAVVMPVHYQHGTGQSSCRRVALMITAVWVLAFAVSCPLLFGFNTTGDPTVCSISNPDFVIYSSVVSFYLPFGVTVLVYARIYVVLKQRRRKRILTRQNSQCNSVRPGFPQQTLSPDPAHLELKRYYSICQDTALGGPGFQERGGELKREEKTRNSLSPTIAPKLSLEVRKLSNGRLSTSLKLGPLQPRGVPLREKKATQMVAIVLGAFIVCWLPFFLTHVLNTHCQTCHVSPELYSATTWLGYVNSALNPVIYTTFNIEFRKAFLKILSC
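Agonist-mode cell screen: cells plated at 1500/well and incubated overnight at 37 °C, then exposed to library compounds for 90 min at 37 °C. Detection reagent was added for 30–60 min at room temperature, and luminescence was read.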
ATXN2 expr inh: Primary qHTS for Inhibitors of ATXN expression; HEK-293 ATXN2-luciferase reporter, luminescence, 24 h; Potency, µM (titrated, usually from 57 µM), inactives show at the highest dose activity change, negative = inhibition, hits mostly inhibitors; 360,000 tested, 0.72% active; note: potency is the fitted concentration of half-maximal effect; % is set by controls: 0 for no effect and ±100 for the full control effect; nearly all actives have a fitted effect of over 55% in size
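ATXN2-luciferase reporter cells (luciferase flanked by upstream and downstream ATXN2 gene portions) were treated 24 h at 37 °C with compounds at up to 57 uM. SteadyGlo luminescence gave expression; GF-AFC fluorescence gave viability.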
TGFb SMAD3 inh: qHTS for Inhibitors of TGF-b. HepG2 CAGA-GFP TGF-b/SMAD3 reporter, GFP fluorescence, 18 h; TGF-beta stimulated, 500 pg/mL final. 410,000 tested, 1.2% active. Potency, µM (top dose mostly 46.1 µM), for the others: top-dose activity, negative = inhibition, most hits filed as inhibitors; note: potency is the fitted concentration of half-maximal effect; % is set by controls: 0 for no effect and ±100 for the full control effect; nearly all actives have a fitted effect of over 65% in size
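GFP signal (ex488/em500-530) from TGF-beta-stimulated HEPG2 CAGA-GFP cells, 500 pg/mL final, 18 h at 37 degrees C in DMEM plus 1% FBS, normalized to unstimulated and DMSO-stimulated controls.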
ATXN viability: Viability Counterscreen for Primary qHTS for Inhibitors of ATXN expression; 400,000 tested, 0.49% active; Potency, µM (highest dose often 56.7 µM), actives largely listed as cytotoxic; S2 cells (HEK-293 line with an ATXN2-luciferase reporter) viability, CellTiter-Fluor protease fluorescence, 24 h; AID 651635, 2014; note: potency is the fitted concentration of half-maximal effect; nearly all actives have a fitted effect of over 40% in size
DRD3 antagonist: qHTS of D3 Dopamine Receptor Antagonist: qHTS. D3R cells, DiscoveRx beta-arrestin luminescence, antagonist mode; stronger effect = lower value. max response, negative = inhibition, %. 360,000 tested, 2.5% active. D(3) dopamine receptor (Homo sapiens), P35462. AID 652054, 2013; in the data active = max response below about -50%; inconclusive = no clear call, values can overlap the other calls; note: % is set by controls: 0 for no effect and ±100 for the full control effect
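Cells expressing the human receptor were seeded at 1500 cells/well, incubated overnight at 37 degrees C in 5% CO2, then exposed to library compounds with dopamine controls for 90 minutes at 37 degrees C before luminescent detection.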
Starred values were filed as active, the others as inactive; i = inactive; ? = inconclusive; nt = no result given; [ ] = another dose, or the depositor's remark. A selection: hits, their analogues and other compounds. The true share with any hit is near 4.8%. Unless noted, calls come from the whole dose curve; as a rule, active = well fitted curve in the direction sought with a large enough effect; inconclusive = small, poorly fitted or top-dose-only effect, or another doubt; inactive = no such curve, though single readings can be large; an effect the other way counts as inactive or inconclusive.

SMILES | HepG2 tox | DRD3 agonist | ATXN2 expr inh | TGFb SMAD3 inh | ATXN viability | DRD3 antagonist
CC1=C(C(=O)Nc2ccccc2)C(c2ccncc2)n2nc(SCc3ccccc3F)nc2N1 (stereo unspecified) | 5.7% | -18.4 | -3.9% | 23.0% | i | nt
Cc1cccc(C)c1Nc1c(-c2ccccn2)nc2ccccn12 | -16.6% | -19.0 | nt | ? | 10µM* | -16.9
C(=N\n1cnnc1)/c1cn(Cc2ccccc2)c2ccccc12 | -74.3% | 18.6 | -16.2% | 12.6µM* | i | 5.9
CCN1/C(=C/c2ccc3cc(C)ccc3[n+]2CC)Sc2cc(C)ccc21 | -77.2% | 2.9 | ? | 120.3% | nt | 7.6
O=c1cc2oc3cc(O)c(O)cc3c(-c3ccccc3O)c-2cc1O | -23.5% | -1.0 | nt | 16.0% | i | -13.0
CCCCCCCCCC[n+]1cccc2cc(Br)ccc21 | -47.9% | nt | nt | ? | nt | nt
NC(=O)COC(=O)c1ccc(Cl)c(S(=O)(=O)N(Cc2ccccc2)c2ccc(Cl)cc2)c1 | 1.5% | -2.0 | 8.4%[11.3 µM] | 15.8µM* | i | -7.0
COc1ccc(NC(C)=O)c(C)c1 | 52.5% | 0.2 | -6.8% | 7.2% | i | 2.5
O=C(Cc1ccccc1)Nc1ccccc1N1CCOCC1 | 6.4% | 4.9 | -3.8% | -5.0% | i | -52.4*
Cc1cccc(-n2ncc3c(N4CCOCC4)ncnc32)c1 | -2.3% | 4.9 | 10µM* | 15.3% | i | 2.5
O=C(Nc1ccc2nc(-c3ccccc3)[nH]c2c1)c1ccco1 | -3.8% | 4.1 | 35.9% | -4.4% | i | 12.4
Cc1ccc(OCCOCCN2CCCC2)c(Br)c1 | -25.1% | -18.7 | -13.1% | -5.1% | i | ?
CCc1nnc(N/N=C/c2ccc(O)c(OC)c2)n1N | -103.7% | 2.0 | 3.0% | 17.8µM* | i | -11.2
COc1ccc(CNC(=O)C(C)OC(=O)c2cccn2C)cc1 (stereo unspecified) | -9.1% | 1.0 | ? | 1.9% | i | -24.7
Cc1sc2nc(Cc3ccccc3)[nH]c(=O)c2c1-c1ccccc1 | 0.2% | -18.3 | -16.7% | 4.9% | i | -1.4
CCN(CC)c1nc(NN)nc(Nc2ccc(C)c(Cl)c2)n1 | -0.6% | -2.6 | -10.5% | -31.5% | i | -79.4*
CCOC(=O)C1(CC2CC2)CCN(Cc2cn[nH]c2-c2cccc(F)c2)CC1 | -38.6% | -3.0 | nt | ? | i | 11.6
COc1ccc(Sc2nc(-c3ccccn3)ncc2OC)cc1 | -13.7% | -7.8 | 22.4µM* | -3.0% | ? | 2.8
Cc1cc(=O)n2nc(N3CCC(C(=O)Nc4ccc(C(C)C)cc4)CC3)sc2n1 | -0.8% | 3.8 | ? | ? | ? | nt
O=C(O[C@H]1[C@H](Cc2ccccc2)NS(=O)(=O)[C@H]2C[C@@H]3C=C[C@]12O3)c1ccccc1Br | 10.0% | nt | nt | -4.6% | nt | nt
Cc1cc(C)c(OCC(=O)Nc2cccc(-c3nc4ncccc4o3)c2)c(Br)c1 | -2.4% | 9.8 | 12.4% | 15.3% | i | nt
COc1ccc(N(C(=O)c2cccc(C)c2)S(=O)(=O)c2ccc(C)cc2)cc1 | -0.7% | -21.4 | -21.0% | -23.3% | i | nt
Cc1c(N/N=C(\C#N)C(=O)c2ccc(Cl)cc2)c(=O)n(-c2ccccc2)n1C | 3.3% | -23.0 | 7.94µM* | ? | ? | -80.1*
N#CC1=C(N)OC2=C(CC/C2=C\c2ccccc2Cl)C1c1ccccc1Cl (stereo unspecified) | -27.6% | -0.7 | nt | 11.2µM* | nt | -0.1
Cc1ccccc1OCC(=O)N/N=C/c1ccc(N2CCOCC2)o1 | -45.6% | -2.6 | -36.5% | 12.6µM* | i | -1.6
SMILES | HepG2 tox | DRD3 agonist | ATXN2 expr inh | TGFb SMAD3 inh | ATXN viability | DRD3 antagonist
CC[C@H](NC(C)C)[C@H](O)c1ccc(O)c2[nH]c(=O)ccc12 | nt | 44.6* | 6.3% | nt | i | nt
CCOc1cc(-c2c(C#N)c(N)nc3c2CCc2ccccc2-3)ccc1O | 12.6µM* | 0.6 | 43.2% | ? | ? | 7.6
CC(=O)c1ccc(NC(=O)CSc2nccn2Cc2ccco2)cc1 | 6.7% | -7.6 | nt | 5.6% | nt | nt
CCN1/C(=C/c2cc[n+](C)cc2)C=Cc2cc(C)ccc21 | -15.3% | -8.1 | ? | ? | nt | 2.5
O=C(C1CC2CCC1C2)N1CCN(Cc2ccc3c(c2)OCO3)CC1 (stereo unspecified) | -9.1% | -5.3 | -1.1% | ? | i | -56.2*
CCN(CC)CCn1c2ccccc2c2cnc(N)c(C#N)c21 | -5.9% | -7.4 | 14.1µM* | -11.8% | i | 0.0
O=C(Nc1nc2ccccc2n1CCN1CCCCC1)C1CCCCC1 | -19.4% | -14.7 | -29.3% | 7.4% | i | -62.1*
CCCCCNCc1ccc(Br)cc1 | -28.3% | -34.9 | -12.1% | 0.0% | i | ?
Cc1ccc(O)c(N)c1 | -42.7% | -63.3 | 12.5% | -19.2% | i | -105.3*
OC(CN1CCC(Cc2ccccc2)CC1)c1ccccc1 (stereo unspecified) | 5.3% | -13.0 | -28.0% | 22.7% | i | -88.2*
CCOC(=O)c1c(C)[nH]c(C)c1S(=O)(=O)NCC(=O)Nc1ccc(C)c(N(C)C)c1 | -3.8% | -16.3 | 10.6% | -22.9% | i | nt
COc1ccc(CCNC(=O)Cc2c(C)c3cc4c(C(C)(C)C)coc4c(C)c3oc2=O)cc1OC | -10.3% | 10.9 | nt | -22.8% | nt | nt
Cc1cc(C)c2c(n1)sc1c(=O)n(Cc3ccccc3Cl)nnc12 | 2.3% | 3.2 | -9.8% | -3.4% | i | -51.2*
CCOC(=O)C1CCN(c2ccc(-c3cccs3)nn2)CC1 | 7.08µM* | 11.2 | 9.5% | 3.5% | i | 10.3
O=C(C[n+]1ccnc2ccccc21)c1ccc(Cl)cc1 | -12.1% | nt | nt | -29.8% | nt | nt
OCC(O)CN1CCN(c2ccccc2)CC1 (stereo unspecified) | -1.9% | -21.3 | 1.0% | 27.4% | i | -18.5
CCOc1ccc(C(=O)C2CCN(CC(=O)Nc3ccccc3N3CCOCC3)CC2)cc1 | -13.2% | 1.5 | ? | 14.1µM* | i | -16.7
COc1ccc(CCNC(=O)C(=O)NCC(c2ccc3c(c2)OCO3)N2CCOCC2)cc1OC (stereo unspecified) | -17.9% | -2.3 | nt | 0.0% | nt | nt

Assay outcomes: PubChem, National Center for Advancing Translational Sciences (NCATS)
